Compound activity: PubChem, several laboratories
INS promoter inh: TRM-6 insulin promoter activity inhibition. TRM-6 cells (human fetal islet line), insulin promoter-eGFP reporter, imaging; reporter expression induced with tamoxifen. inhibition, % at 2 µM. hit rate 0.9% among 130,000. AID 1273;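 active = inhibition above the mean plus 3 SD, with well images judged a real hit on visual review, cut at about 60% in these data, passing the limit was not always enough; inconclusive = inhibition over the cutoff but images rejected on review; inactive = inhibition not above the cutoff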
HCT116 PTEN-null: growth suppressors of cells with PTEN tumor suppressor deletion | AID 827 | viability, % at 10 µM | hit rate 1.2% among 140,000 | HCT116 PTEN-null viability, CellTiter-Glo, 60 h; active compounds read low;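 active = viability at or below a set limit, 4 SD under the median of all tested compounds, cut at about 3.7% in these data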;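 note: PTEN knockout HCT116 line with beta catenin targeted HCT116 as companion control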
bCat KO growth: beta-catenin-lacking colon tumor cell growth suppression. HCT116 beta-catenin knockout viability, CellTiter-Glo, 60 h; active compounds read low. viability, % at 10 µM. hit rate 1.5% among 140,000;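 active = viability at or under a set limit, the compound median less 4 SD, cut at about 6% in these data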;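 note: 0% = Hyamine 1622 control at 20 µM and 100% = untreated cell control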
ROMK primary: modulators of human ROMK potassium channel | Tet-inducible ROMK, thallium flux fluorescence; actives lie on both sides | AID 1918 | P48048 | B-score at 10 µM | hit rate 2% among 130,000;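 active = signal ratio slope over the read window, or its plate-corrected B-score, at least 3 SD from the plate mean, either direction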;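 note: B-score of the F/F0 ratio slope over 7 to 12 s after thallium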
Target sequence (P48048 whole entry, looked up): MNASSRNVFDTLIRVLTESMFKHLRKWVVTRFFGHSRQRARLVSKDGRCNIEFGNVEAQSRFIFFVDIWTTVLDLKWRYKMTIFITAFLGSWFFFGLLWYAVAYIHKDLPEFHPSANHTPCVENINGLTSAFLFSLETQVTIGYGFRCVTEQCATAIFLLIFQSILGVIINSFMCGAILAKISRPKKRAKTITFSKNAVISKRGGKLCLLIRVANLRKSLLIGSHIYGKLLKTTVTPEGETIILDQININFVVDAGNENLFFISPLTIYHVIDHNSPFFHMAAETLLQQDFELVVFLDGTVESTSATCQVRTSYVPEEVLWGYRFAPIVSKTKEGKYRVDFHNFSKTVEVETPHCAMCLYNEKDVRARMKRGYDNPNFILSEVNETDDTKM
L major viab: reduces viability of Leishmania major promastigotes; resazurin fluorescence viability; inhibition, % at 10 µM; hit rate 9% among 200,000; AID 1063; in the data active = inhibition above about 50%;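 note: promastigotes grown with compound for 44 hours at 28 °C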
p97 inhibitor: blocks human p97 ATPase activity | P55072 | inhibition, % at 8 µM | hit rate 0.42% among 220,000 | recombinant p97 ATPase, Kinase-Glo ATP luminescence, 3 h; in the data active = inhibition above about 15%;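 note: 0% = DMSO vehicle and 100% = wells lacking enzyme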
ROMK retest: retested hit modulating human ROMK potassium channel | shares compounds with ROMK primary | ROMK thallium flux, fluorescence ratio; active compounds read low | normalized thallium flux (F/F0 slope) at 10 µM | hit rate 54% among 3,000 | AID 1917;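 active = Flux at 10 µM at least 3 SD below or above vehicle control mean in one or both replicates; inconclusive = no clear call, values can overlap the other calls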
* hit, by the source's call; ? = inconclusive; . = no result shown. A selection: hits, their analogues and other compounds. The true share with any hit is near 10%.

SMILES | INS promoter inh | HCT116 PTEN-null | bCat KO growth | ROMK primary | L major viab | p97 inhibitor | ROMK retest
CN1CCN(c2ccc(CNC(=O)c3ccco3)cc2)CC1 | . | . | . | . | . | 6 | .
COc1ccc(Nc2ncnc3scc(-c4ccc(OC)cc4)c23)cc1 | -4 | 21 | 19 | -0.71 | 88* | 1 | 0.066*
COc1ccc(Cn2nnnc2C(c2ccc3ncccc3c2)N2CCN(C3CCCCC3)CC2)cc1 (centres undefined) | . | . | . | -2.2 | 12 | -1 | .
O=C(O)c1cccc(N/N=C/C2=C(Cl)c3cc(Cl)ccc3SC2)c1 | . | . | . | 0.76* | -13 | 8 | 0.08
O=C(COc1nsnc1N1CCOCC1)N/N=C/c1ccccc1O | 25 | 20 | 37 | -0.4 | -8 | 1 | .
O=C(CCCC(=O)N(c1ccc2c(c1)OCCO2)C(C(=O)NC1CCCCC1)c1ccc(F)cc1)Nc1ccccn1 (centres undefined) | -97 | 87 | 87 | . | -1 | -4 | .
Fc1ccc(-n2nnnc2-c2cnc(-c3cccs3)nc2C(F)(F)F)cc1 | . | 22 | 28 | 0.12 | 23 | 6 | .
COCC(=O)Nc1ccc(C(=O)Nc2ccccc2Cl)cc1 | . | . | . | -0.35 | -4 | 4 | .
CCn1cc(C(=O)OCC(=O)OC2CC(C)CCC2C(C)C)c(=O)c2ccc(C)nc21 (centres undefined) | 56 | 84 | 90 | 2.7* | 79* | -4 | 0.064*
COc1ccc(N(CC(=O)NCc2ccc(C)cc2)S(=O)(=O)c2c(C)nn(C)c2C)cc1 | -67 | 99 | 101 | -0.24 | 1 | 2 | .
CCOC(=O)c1ccccc1NC(=S)N1CC(C)CC(C)C1 (centres undefined) | . | 103 | 94 | . | 4 | -1 | 0.064*
COC(=O)Cc1c(C)nc2nc(NCc3cccc([N+](=O)[O-])c3)[nH]n2c1=O | 32 | 107 | 112 | 0.29 | -7 | 3 | .
CCCCc1ccc(N/C(N)=N/c2nc(C)cc(C)n2)cc1 | . | . | . | . | . | 7 | 0.057*
Cn1c(=O)[nH]c(=O)c2c1nc(SCCN1CCOCC1)n2CCCc1ccccc1 | . | 88 | 84 | . | 2 | 0 | .
CC1(C)CC(CC(=O)O)(c2ccccc2)CCO1 (centres undefined) | -19 | 94 | 107 | . | 0 | 4 | 0.072
COC(=O)C1=C(O)/C(=C\c2ccc(CNS(=O)(=O)c3ccccc3)o2)N=C1C | 32 | 100 | 101 | 0.13 | 37 | 2 | .
Cc1oc2c(CN3CCOCC3)c(O)ccc2c(=O)c1-c1ccc(Cl)cc1 | . | . | . | . | . | 1 | .
CCCCCCOC(=O)C[N+](C)(C)CCOC1CC2CCC1(C)C2(C)C (centres undefined) | -27 | 30 | 34 | . | 100* | 0 | 0.045*
N#C/C(=C\c1ccc(O)c(Br)c1)C(=O)NCc1ccccc1 | -32 | . | . | 3.6* | -7 | 4 | 0.066*
Nc1nc(NCc2ccc(Cl)cc2)nc(NCCO)c1[N+](=O)[O-] | . | . | . | . | . | 6 | 0.071
O=C(N/N=C/c1ccsc1)c1cc(-c2ccncc2)nc2ccccc12 | -40 | 35 | 38 | 3* | 5 | -1 | 0.081
CC1=NNC(=O)C1CCC(=O)N/N=C/c1ccc(Cl)cc1Cl (centres undefined) | . | . | . | 0.26 | . | 6 | .
Clc1ccc(CN2C3=NCCN3c3ccccc32)cc1Cl | . | 19 | 16 | -2.8* | 65* | 0 | 0.06*
CC(C)CCNC(=O)CN(Cc1ccc2c(c1)OCO2)C(=O)Cn1nnc(-c2cccs2)n1 | 0 | 94 | 88 | -3.1* | 16 | 6 | 0.068*
CCOc1cc(Br)c(C=O)cc1OCC | 9 | . | . | 2.9* | -5 | 7 | 0.1*
SMILES | INS promoter inh | HCT116 PTEN-null | bCat KO growth | ROMK primary | L major viab | p97 inhibitor | ROMK retest
O=C(COC(=O)c1cc(S(=O)(=O)N2CCCCC2)ccc1N1CCOCC1)NC1CCCCC1 | . | 91 | 82 | . | 1 | -5 | .
CCOC(=O)C1(CC2CCCCO2)CCN(C(=O)Nc2ccc(C(=O)OC)cc2)CC1 (centres undefined) | . | . | . | -0.42 | 3 | 4 | .
Cc1cccc(NC(=O)C(C)OC(=O)c2ccccc2NS(=O)(=O)c2cc(C)c(C)c([N+](=O)[O-])c2)c1 (centres undefined) | -50 | 47 | 48 | -3* | 5 | 7 | 0.061*
Cn1c(Cc2ccc3c(c2)OCO3)nnc1SCC(=O)NC1CCCC1 | 21 | . | . | . | 1 | -2 | .
CC(=O)Cc1nsc(NC(=O)c2ccc(-c3cc(Cl)ccc3Cl)o2)n1 | 10 | . | . | 3.8* | -4 | 1 | 0.089
COc1cc(/C=N/NC(=O)C(=O)/C=C2\NC(C)(C)Cc3ccccc32)ccc1O | . | . | . | 2.2* | . | 8 | 0.083
COc1ccc(C(=O)/C=C/Nc2ccc(S(=O)(=O)Nc3ncccn3)cc2)cc1 | . | 103 | 96 | . | -6 | 3 | .
COc1cccc(N2CCN(c3ncnc4c3[nH]c3ccc(F)cc34)CC2C)c1 (centres undefined) | 50 | 1.6* | 2.0* | -3* | 100* | 6 | 0.057*
CCC(=O)Nc1nc2ccc(NC(=O)c3cc(OC)c(OC)c(OC)c3)cc2s1 | . | . | . | . | 9 | -1 | 0.064*
C=CCOc1ccc(Br)cc1CNC(C)(C)C | -13 | . | . | 0.5 | -2 | 6 | 0.072
O=C(/C=N/O)Nc1ccc2sc3ccccc3c2c1 | . | . | . | -2.8* | . | 12 | 0.064*
O=C(c1cccc(C(F)(F)F)c1)N1CCC(O)(CS(=O)(=O)Cc2ccc(Cl)cc2)CC1 | -14 | 82 | 85 | . | -3 | 3 | 0.075
Cc1cc2cc(CN(Cc3nnnn3C3CCCCC3)CC3CCCO3)c(=O)[nH]c2cc1C (centres undefined) | 3 | 62 | 62 | -5.7* | 82* | 6 | ?
CCOc1ccccc1C(=O)Nc1ccc(-n2nncc2C(C)(C)C)cc1 | -63 | . | . | -0.84 | 0 | 0 | .
Cc1cc2c(cc1C)N(C(=O)CSc1nncn1C)C(C)(C)c1ssc(=S)c1-2 | -85 | 95 | 90 | -3.5* | 20 | -11 | 0.064*
O=C(/C=C/c1cnc2ccccc2n1)NC12CC3CC(CC(C3)C1)C2 | . | 87 | 88 | . | 1 | 4 | .
Cn1nc(C(=O)N2CCN(C(c3ccccc3)c3ccccc3)CC2)c2ccccc2c1=O | . | . | . | . | . | 0 | 0.06*
COc1cccc(N2CCN(c3c(C#N)c(C(F)(F)F)nn3C)CC2)c1 | 28 | 46 | 36 | -4.1* | 80* | -4 | 0.06*
COc1ccc(C(=O)c2cc([N+](=O)[O-])ccc2N2CCOCC2)cc1 | -257 | 14 | 11 | 5.6* | -1 | 5 | 0.091
CCSc1nc2ccccc2c(=O)n1CCc1ccc(OC)c(OC)c1 | . | . | . | . | . | 1 | 0.082
COc1ccc(CNCC(O)COc2ccc(C)cc2[N+](=O)[O-])cc1 (centres undefined) | . | . | . | -2.6* | . | -4 | 0.063*
